Among all 2,100 compounds or so, about 650 (31%) were called active. Inconclusive results (about 16%) are left out. The call rests on the fitted dose curve; in most records, active means well fitted inhibition curve with a large enough effect; inconclusive means small, poorly fitted or top-dose-only effect; inactive means flat fitted curve, though single readings scatter. Some of the results follow.
Experiment: qHTS for inhibitors of Vif-A3G interactions: Cherry picks; further: nearly all actives have a fitted effect of over 80% in size; on activity, negative = fluorescence increase: % of control where 0% means no effect
Conditions: HeLa A3G-eYFP + Vif (tagged APOBEC3G with the HIV-1 protein that degrades it), 24 h; Potency: eYFP fluorescence increase; series mostly up to 36.9 µM; activity, negative = fluorescence increase: at the top concentration
In short: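 Cherry-picked compounds tested at several concentrations on A3G-eYFP/Vif HeLa cells for 24 hours; loss of Vif-driven degradation read as eYFP fluorescence by cytometric plate imaging, 488 nm excitation, 500-530 nm emission.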
Potency means the concentration at half of the fitted maximal effect.

activity, negative = fluorescence increase, inactive:
Cc1ccc(CN(C(=O)c2ccccc2F)c2ccccn2)o1 0.719% [at 46.1 µM]
COc1cc(/C=C/C(C)=NNc2ccccc2)ccc1O -7.3%
CCn1c(=O)c2cc(C(=O)NCCCOC)sc2c2ccccc21 -7.54%
CCOC(=O)c1csc(NC(=O)c2cc(-c3ccccn3)nc3ccccc23)n1 -1.94%
C(=C/c1nccc2c1[nH]c1ccccc12)/c1ccc2c(c1)OCO2 -7.14%
C/C(=N\NC(=O)c1cc(-c2ccncc2)nc2ccccc12)c1ccc(N2CCOCC2)cc1 -12.7%
COc1ccc(C(=O)N/N=C/c2cc(Br)ccc2O)cc1OC 0.135% [at 46.1 µM]
N#CC1CC(c2ccccc2)Nc2cc(Cl)ccc2N1 (stereo not given) 1.23%
CCCCN1C(=O)/C(=C/C=C2/CC(C)(C)CN2C)SC1=S -28.2%
CCn1ncc(/C=N\NC(=O)c2csc3ccccc23)c1C -10.5%
O=C(Nc1nnc(-c2ccc3c(c2)CCCC3)o1)c1c(F)cccc1F 10.8% [at 46.1 µM]
S=C(NC1CCCCC1)N(CCc1ccccc1)CCc1ccccc1 -9.72% [at 46.1 µM]
CCN(CC)c1ccc(/C=N/NC(=S)NC)c(O)c1 0.353% [at 46.1 µM]
CN1CCN(c2nc3ccccc3nc2NS(=O)(=O)c2ccc(Br)cc2)CC1 6.19% [at 46.1 µM]
O=C(OC12CC3CC(CC(C3)C1)C2)c1ccc(NCc2cc(O)ccc2O)cc1 1.32% [at 46.1 µM]

Potency, active:
CCOC(=O)N1CCc2c(sc3c2C(=O)NC(c2ccc(N(C)C)cc2)N3)C1 (stereo not given) 20.6 µM
c1ccc(-c2cnn3c(-c4ccccc4)c(-c4ccccc4)nc3n2)cc1 3.66 µM
COc1cc(/C=C(\C#N)c2nc3ccccc3[nH]2)ccc1OCc1ccccc1F 18.4 µM
CCOc1ccccc1Nc1nnc(-c2cc3cc(OC)ccc3oc2=O)s1 7.31 µM
CCN(C)c1ccc(/C=C/c2ccnc3ccccc23)cc1 20.6 µM
CCN(CC)c1ccc(/C=C/c2cc(-c3ccccc3)c3ccccc3n2)cc1 11.2 µM
COC(=O)c1cc(NC(=O)c2ccccc2)c(=O)oc1/C=C/Nc1ccc(Oc2ccccc2)cc1 11.6 µM
C(=C\c1ccco1)/C1=NN(c2ccccc2)C(c2ccco2)C1 (stereo not given) 23.1 µM
N#C/C(=C/c1ccc(N2CCOCC2)o1)c1ccc(Cl)cc1 1.46 µM
C=CCN1C(=O)/C(=C2/Sc3ccc(OC)cc3N2CC)SC1=S 14.6 µM
